# Test results published in PubChem BioAssay (Tox21).
# Where “and” joins values, the source holds several entries; their conditions need not be identical. Identical values can stand only once. Results filed as inconclusive are left out. A call without a number means that no potency is given here. Calls of active or inactive are those of the source. Unless noted, the call rests on the fitted dose curve; in most records, active means well fitted curve in the direction sought with a large enough effect in the repeat runs; inconclusive means weak or mixed curves; inactive means no such curve, though single readings can be large; an effect the other way counts as inactive or inconclusive.
# Tests used:
# [1] = qHTS assay to identify small molecule antagonists of the estrogen related receptor (ERR) signaling pathway from Tox21 library - cell viability counter screen (AID 1224834); further: nearly all actives have a fitted effect of over 30% in size; further: potency means the concentration at half of the fitted maximal effect
# Method in brief: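 ERR reporter cells were plated 6 h before compound addition, then exposed to test compounds in DMSO for 17.5 h at 37 C. Viability was read as CellTiter-Fluor fluorescence after a 30-minute incubation at 37 C.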
# [2] = biological target: Luciferin 4-monooxygenase (Photinus pyralis) (UniProt P08659); test: qHTS assay to identify small molecule inhibitors of firefly luciferase (AID 1224835); further: nearly all actives have a fitted effect of over 25% in size; further: potency means the concentration at half of the fitted maximal effect
# Method in brief: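 Biochemical qHTS: compounds run as interplate titrations against purified firefly enzyme, with D-luciferin and ATP each at its KM concentration. Light output recorded by CCD imaging.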
# [3] = qHTS assay to identify small molecule antagonists of the estrogen related receptor signaling pathway with the pleiotropic PPARgamma coactivator (PGC) from Tox21 10K library (AID 1224841; call rule not given here; further: actives are mostly falling curves and most rising ones were filed inactive; nearly all actives have a fitted effect of over 50% in size; further: potency means the concentration at half of the fitted maximal effect)
# Method in brief: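 PGC/ERR reporter cells were seeded at 2,000 cells/well and held 6 hours at 37 C/5% CO2 before pin-tool addition of compounds in DMSO. After 18 hours at 37 C, One-Glo was added and luminescence read after 30 minutes at room temperature.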
# [4] = qHTS assay to identify small molecule agonists of the estrogen related receptor signaling pathway with the pleiotropic PPARgamma coactivator (PGC) from Tox21 10K library (AID 1224842); further: nearly all actives have a fitted effect of over 15% in size; further: potency means the concentration at half of the fitted maximal effect
# Method in brief: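 PGC/ERR reporter cell line, 2,000 cells per well, incubated 6 h at 37 C before 23 nL compound in DMSO was added. After 18 h at 37 C, One-Glo luminescence read following 30 min at room temperature.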
# [5] = biological target: Thyrotropin receptor (Homo sapiens) (UniProt P16473); test: qHTS assay to identify small molecule agonists of the thyroid stimulating hormone receptor (TSHR) signaling pathway (AID 1224843; calls by dose curve; further: nearly all actives have a fitted effect of over 45% in size; further: potency means the concentration at half of the fitted maximal effect)
# Method in brief: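 Steps: seed 800 TSHR-HEK293 cells per well; add test compound and hold 30 min at ambient temperature; dispense cAMP-d2 then anti-cAMP cryptate; incubate 1 h at ambient; measure fluorescence intensity.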
# [6] = qHTS assay to identify small molecule agonists of the constitutive androstane receptor (CAR) signaling pathway - cell viability counter screen (AID 1224836); further: series mostly up to about 92 µM; nearly all actives have a fitted effect of over 45% in size
# Method in brief: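 Double-stable HepG2 hepatoma cells (hCAR plus CYP2B6-2.2kb) are treated for 23 h at 37 C with test compounds in 15-point concentration series. PK11195 at 0.75 uM final is co-added. Cell viability is quantified by CellTiter-Fluor.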
# [7] = qHTS assay to identify small molecule antagonists of the constitutive androstane receptor (CAR) signaling pathway - cell viability counter screen (AID 1224837); further: series mostly up to about 92 µM; nearly all actives have a fitted effect of over 45% in size
# Method in brief: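 HepG2 cells stably expressing hCAR and a CYP2B6-2.2kb reporter were plated and pre-incubated 4 hr at 37 C/5% CO2, then given compounds at 15 concentrations plus 50 nM CITCO (final). After 23 hr, viability was read by CellTiter-Fluor fluorescence.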
# [8] = biological target: Nuclear receptor subfamily 1 group I member 3 (Homo sapiens) (UniProt Q14994); test: qHTS assay to identify small molecule agonists of the constitutive androstane receptor (CAR) signaling pathway (AID 1224839); further: nearly all actives have a fitted effect of over 15% in size; further: potency means the concentration at half of the fitted maximal effect
# Method in brief: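 Readout: firefly luciferase luminescence via ONE-Glo. System: HepG2 double-stable for hCAR and CYP2B6-2.2kb. Conditions: 15-point compound titration, PK11195 at 0.75 uM final, 24 h incubation.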
# [9] = qHTS assay to identify small molecule antagonists of the estrogen related receptor signaling pathway with the pleiotropic PPARgamma coactivator (PGC) from Tox21 10K library - cell viability counter screen (AID 1224840; active means well fitted cell-killing curve with a large enough effect in the repeat runs, not every such curve was filed as active; further: nearly all actives have a fitted effect of over 40% in size)
# Method in brief: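 PGC/ERR cells were seeded at 2,000 cells/well and left 6 hours at 37 C/5% CO2 before pin-tool addition of compounds in DMSO. After 17.5 hours at 37 C, CellTiter-Fluor was added and fluorescence read 30 minutes later.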
# [10] = biological target: Nuclear receptor subfamily 1 group I member 3 (Homo sapiens) (UniProt Q14994); test: qHTS assay to identify small molecule antagonists of the constitutive androstane receptor (CAR) signaling pathway (AID 1224838); further: nearly all actives have a fitted effect of over 40% in size; further: potency means the concentration at half of the fitted maximal effect
# Method in brief: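 HepG2 cells stably co-transfected with hCAR and a CYP2B6-2.2kb luciferase reporter were seeded 4 h before compound addition at 15 concentrations. Cells were stimulated with 50 nM CITCO (final) for 24 h at 37 C; luciferase luminescence was then read.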
# Nuclear receptor subfamily 1 group I member 3 (Homo sapiens), sequence (Q14994 whole entry, looked up): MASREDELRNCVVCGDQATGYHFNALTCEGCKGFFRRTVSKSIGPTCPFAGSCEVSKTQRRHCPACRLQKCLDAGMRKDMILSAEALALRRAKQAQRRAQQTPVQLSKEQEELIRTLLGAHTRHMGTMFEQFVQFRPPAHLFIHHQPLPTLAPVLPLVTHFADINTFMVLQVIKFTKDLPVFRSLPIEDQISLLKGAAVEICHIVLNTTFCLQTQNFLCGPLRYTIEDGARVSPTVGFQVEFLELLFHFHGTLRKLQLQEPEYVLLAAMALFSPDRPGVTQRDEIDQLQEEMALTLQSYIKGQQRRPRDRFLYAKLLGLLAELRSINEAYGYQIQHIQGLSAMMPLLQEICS
# Luciferin 4-monooxygenase (Photinus pyralis), sequence (P08659 whole entry, looked up): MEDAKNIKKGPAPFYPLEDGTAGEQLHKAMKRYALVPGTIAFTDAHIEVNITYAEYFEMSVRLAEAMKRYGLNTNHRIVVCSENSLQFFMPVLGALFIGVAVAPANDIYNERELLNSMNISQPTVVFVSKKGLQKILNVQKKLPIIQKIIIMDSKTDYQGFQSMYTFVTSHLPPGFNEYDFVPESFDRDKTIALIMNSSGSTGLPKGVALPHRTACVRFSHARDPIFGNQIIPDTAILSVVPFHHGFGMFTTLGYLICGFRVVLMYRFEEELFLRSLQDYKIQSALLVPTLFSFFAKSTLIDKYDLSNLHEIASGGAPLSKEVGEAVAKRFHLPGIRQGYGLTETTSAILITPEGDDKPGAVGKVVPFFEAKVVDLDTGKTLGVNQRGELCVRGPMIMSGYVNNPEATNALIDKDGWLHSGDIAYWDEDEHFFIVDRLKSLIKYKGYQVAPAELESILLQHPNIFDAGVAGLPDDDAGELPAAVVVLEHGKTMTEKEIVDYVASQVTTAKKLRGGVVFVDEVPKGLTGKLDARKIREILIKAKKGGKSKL
# Thyrotropin receptor (Homo sapiens), sequence (P16473 whole entry, looked up): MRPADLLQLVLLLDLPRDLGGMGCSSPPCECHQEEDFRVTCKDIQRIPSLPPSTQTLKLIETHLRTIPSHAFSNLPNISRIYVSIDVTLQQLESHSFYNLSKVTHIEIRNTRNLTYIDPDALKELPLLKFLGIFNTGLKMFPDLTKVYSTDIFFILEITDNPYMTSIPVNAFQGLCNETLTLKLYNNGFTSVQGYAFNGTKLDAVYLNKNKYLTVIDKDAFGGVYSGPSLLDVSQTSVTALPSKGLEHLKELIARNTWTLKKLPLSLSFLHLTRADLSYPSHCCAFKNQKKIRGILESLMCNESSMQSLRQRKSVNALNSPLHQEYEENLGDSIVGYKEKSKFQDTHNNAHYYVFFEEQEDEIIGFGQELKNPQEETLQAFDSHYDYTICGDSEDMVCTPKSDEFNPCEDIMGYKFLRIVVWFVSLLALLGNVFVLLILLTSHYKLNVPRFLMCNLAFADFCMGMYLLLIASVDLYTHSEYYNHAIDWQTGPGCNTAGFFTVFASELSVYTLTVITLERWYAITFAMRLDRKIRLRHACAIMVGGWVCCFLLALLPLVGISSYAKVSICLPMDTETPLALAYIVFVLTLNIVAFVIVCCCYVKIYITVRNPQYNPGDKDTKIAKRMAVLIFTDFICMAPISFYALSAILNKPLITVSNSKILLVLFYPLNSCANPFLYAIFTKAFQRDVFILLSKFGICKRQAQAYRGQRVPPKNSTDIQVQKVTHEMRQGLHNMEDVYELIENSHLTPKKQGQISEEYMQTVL
SMILES,Potency [1],Potency [2],Potency [3],Potency [4],Potency [5],Potency [6],Potency [7],Potency [8],Potency [9],Potency [10]
c1ccc2c(c1)cc1ccc3cccc4ccc2c1c34,inactive,10.2 µM (active),inactive,22.1 µM (active),inactive,–,–,–,–,–
ClSC(Cl)(Cl)Cl,inactive,–,inactive,inactive,–,inactive,inactive,inactive,inactive,–
C=CCOC(=O)c1ccccc1N,inactive,–,inactive,inactive,–,inactive,inactive,–,inactive,inactive
CO/N=C(/C1=NOCCO1)c1ccccc1Oc1ncnc(Oc2ccccc2Cl)c1F,27.3 µM (active),inactive,–,–,–,–,–,–,–,inactive
CCN(CC)CCc1c[nH]c2ccccc12,inactive,inactive,–,–,inactive,inactive,–,–,inactive,–
COP(=S)(NC(C)C)Oc1ccc(C)cc1[N+](=O)[O-] (configuration not stated),–,inactive,–,–,–,inactive,inactive,6.86 µM (active),inactive,–
C#CCC1=C(C)C(OC(=O)C2C(C=C(C)C)C2(C)C)CC1=O (configuration not stated),–,inactive,–,inactive,60.7 µM (active),inactive,inactive,60.7 µM (active),–,inactive
Cc1nn(-c2cc(NS(C)(=O)=O)c(Cl)cc2Cl)c(=O)n1C(F)F,–,inactive,inactive,inactive,–,inactive,inactive,–,inactive,–
Nc1ccc(Cl)cc1C(=O)c1ccccc1F,–,inactive,inactive,–,inactive,inactive,inactive,23.7 µM (active),inactive,inactive
Cc1ccc(C)c2ccccc12,–,inactive,–,–,–,inactive,inactive,inactive,inactive,inactive
NC1CCC(CC2CCC(N)CC2)CC1 (configuration not stated),–,inactive,–,–,–,inactive,inactive,inactive,–,inactive
O=C(NC(=O)c1c(F)cccc1F)Nc1ccc(Oc2ccc(C(F)(F)F)cc2Cl)cc1F,–,inactive,–,–,–,inactive,inactive,–,inactive,inactive
CCCCC(CC)COC(=O)c1ccccc1C(=O)OCC(CC)CCCC (configuration not stated),–,inactive,–,–,–,inactive,inactive,17.2 µM (active),inactive,inactive
O=S1OCC2C(CO1)C1(Cl)C(Cl)=C(Cl)C2(Cl)C1(Cl)Cl (configuration not stated),–,inactive,–,–,4.33 µM (active) and 8.63 µM (active),inactive,inactive,30.7 µM (active) and 17.2 µM (active),–,inactive
CCC1(CC)C(=O)N=C(O)NC1=O,–,inactive,–,–,–,inactive,inactive,inactive,inactive,–
CN1C(=O)[C@@H](NC(=O)c2cc3ccccc3[nH]2)N=C(c2ccccc2)c2ccccc21,–,inactive,–,inactive,inactive,inactive,inactive,inactive,inactive,inactive
CCCCC/C=C\C/C=C\C/C=C\C/C=C\CCCC(=O)NCC(=O)O,–,inactive,–,–,–,inactive,inactive,inactive,inactive,–
CCCCC(CC)COC(=O)OOC(C)(C)C (configuration not stated),–,inactive,–,–,–,inactive,inactive,inactive,inactive,inactive
CC[C@]1(O)CC[C@H]2[C@@H]3CCC4=CCCC[C@@H]4[C@H]3CC[C@@]21C,–,inactive,inactive,–,15 µM (active),inactive,inactive,inactive,inactive,33.5 µM (active)
Clc1ccc(C(c2ccc(Cl)cc2)C(Cl)Cl)cc1,–,inactive,inactive,inactive,inactive,inactive,inactive,49.3 µM (active) and 21.7 µM (active),inactive,–
C[C@]12Cc3cn[nH]c3C[C@@H]1CC[C@@H]1[C@@H]2CC[C@@]2(C)[C@H]1CC[C@]2(C)O,–,inactive,–,inactive,inactive,inactive,inactive,inactive,inactive,–
CCC1COC(Cn2cncn2)(c2ccc(Cl)cc2Cl)O1 (configuration not stated),–,inactive,61.1 µM (active),inactive,inactive,inactive,inactive,–,–,inactive
CCc1cccc(C)c1N(C(=O)CCl)[C@@H](C)COC,–,inactive,30.6 µM (active),inactive,34.4 µM (active),inactive,inactive,19.3 µM (active),inactive,inactive
O=[N+]([O-])c1cccc2cccc([N+](=O)[O-])c12,–,inactive,–,–,–,inactive,inactive,54.7 µM (active),inactive,inactive
O=C(N[C@H]1N=C(c2ccccc2F)c2cccc3c2N(CC3)C1=O)c1cc2ccccc2[nH]1,–,inactive,–,–,inactive,inactive,inactive,inactive,inactive,inactive
